Assay results reported in PubChem BioAssay.
Active and inactive are the calls of the source. Unless noted, the rule behind the calls is not given here.

How the values were obtained:
[1] = anti-His antibody binders, primary screen, artefact control for SMM control protein annotation, biochemical, small-molecule microarray, 635 nm fluorescence (AID 1128); details: anti-His Alexa647 antibody binding, higher = more signal;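 note: score merges feature fluorescence with signal-to-noise for each printed compound spot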
[2] = system: Human papillomavirus type 1a E7 protein (residues 1-88); test: HPV1a E7 small-molecule binders, primary screen, biochemical, small-molecule microarray, residues 1-88, 635 nm (AID 1129); details: small-molecule microarray binding, fluorescence 635 nm; higher = more signal
[3] = molecular target: Focal adhesion kinase 1 (Homo sapiens) (UniProt Q05397); test: small-molecule microarray binders of FAK, primary screen, biochemical, 635/667 nm fluorescence, BSA, DTT (AID 1130); details: PTK2 binding, 635 nm fluorescence, higher = more signal;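 note: composite of spot emission at 667 nm and signal to noise over triplicate slides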
Chain of Focal adhesion kinase 1 (Homo sapiens) (Q05397 whole entry, looked up): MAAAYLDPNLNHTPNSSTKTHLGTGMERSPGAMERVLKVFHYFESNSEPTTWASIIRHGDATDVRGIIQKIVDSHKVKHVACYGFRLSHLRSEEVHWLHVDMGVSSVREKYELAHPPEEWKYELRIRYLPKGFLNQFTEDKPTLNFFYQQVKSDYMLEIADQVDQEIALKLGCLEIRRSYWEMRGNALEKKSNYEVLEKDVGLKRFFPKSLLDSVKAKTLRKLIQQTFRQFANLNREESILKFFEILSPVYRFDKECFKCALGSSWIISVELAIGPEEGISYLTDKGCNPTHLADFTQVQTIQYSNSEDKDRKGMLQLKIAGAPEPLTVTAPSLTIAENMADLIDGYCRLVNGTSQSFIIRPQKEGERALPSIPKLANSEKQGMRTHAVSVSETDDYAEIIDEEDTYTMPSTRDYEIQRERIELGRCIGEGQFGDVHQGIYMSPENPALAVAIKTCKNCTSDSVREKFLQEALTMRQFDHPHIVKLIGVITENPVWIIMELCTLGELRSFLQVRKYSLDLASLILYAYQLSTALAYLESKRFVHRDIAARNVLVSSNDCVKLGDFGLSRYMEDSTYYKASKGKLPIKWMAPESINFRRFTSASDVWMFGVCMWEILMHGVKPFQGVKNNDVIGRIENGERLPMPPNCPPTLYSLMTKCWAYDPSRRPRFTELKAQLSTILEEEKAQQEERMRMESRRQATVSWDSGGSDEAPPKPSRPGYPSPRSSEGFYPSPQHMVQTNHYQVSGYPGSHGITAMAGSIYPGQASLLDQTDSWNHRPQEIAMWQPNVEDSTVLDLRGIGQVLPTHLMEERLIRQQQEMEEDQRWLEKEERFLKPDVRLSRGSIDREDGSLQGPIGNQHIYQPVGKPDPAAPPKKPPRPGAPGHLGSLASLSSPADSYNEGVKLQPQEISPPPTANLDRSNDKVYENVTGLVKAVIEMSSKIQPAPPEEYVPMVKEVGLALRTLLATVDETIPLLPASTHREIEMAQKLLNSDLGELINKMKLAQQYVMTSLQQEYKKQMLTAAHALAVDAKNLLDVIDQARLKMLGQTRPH

[4] = system: Fibrinogen (Alexa647-labelled); test: fibrinogen binders on compound microarrays, profiling panel, artefact control for SMM control-protein annotation, biochemical, small-molecule microarray, 635/667 nm fluorescence (AID 1131); details: fibrinogen-A647 binding fluorescence, higher = more signal;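 note: z-score merges 667 nm fluorescence with per-spot signal-to-noise over triplicate slides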
[5] = molecular target: Follistatin (Homo sapiens) (UniProt P19883); test: follistatin binders on small-molecule microarrays, primary screen, biochemical, small-molecule microarray, 635/667 nm fluorescence (AID 1132); details: FST binding, 635 nm fluorescence, higher = more signal
Chain of Follistatin (Homo sapiens) (P19883 whole entry, looked up): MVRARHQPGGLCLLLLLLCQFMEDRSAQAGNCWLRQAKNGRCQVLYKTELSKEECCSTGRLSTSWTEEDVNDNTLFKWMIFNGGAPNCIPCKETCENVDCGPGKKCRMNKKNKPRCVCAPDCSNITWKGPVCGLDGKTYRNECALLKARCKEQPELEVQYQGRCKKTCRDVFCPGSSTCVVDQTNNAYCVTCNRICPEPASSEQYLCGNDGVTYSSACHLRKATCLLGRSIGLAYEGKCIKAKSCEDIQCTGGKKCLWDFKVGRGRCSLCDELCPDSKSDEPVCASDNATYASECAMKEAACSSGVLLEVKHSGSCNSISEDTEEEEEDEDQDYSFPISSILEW

[6] = molecular target: Fibroblast growth factor 2 (Homo sapiens) (UniProt P09038); test: FGF2 binders on small-molecule microarrays, primary screen, biochemical, small-molecule microarray, 635/667 nm fluorescence (AID 1133); details: small-molecule microarray binding, FGF2, fluorescence 635/667; higher = more signal
Chain of Fibroblast growth factor 2 (Homo sapiens) (P09038 whole entry, looked up): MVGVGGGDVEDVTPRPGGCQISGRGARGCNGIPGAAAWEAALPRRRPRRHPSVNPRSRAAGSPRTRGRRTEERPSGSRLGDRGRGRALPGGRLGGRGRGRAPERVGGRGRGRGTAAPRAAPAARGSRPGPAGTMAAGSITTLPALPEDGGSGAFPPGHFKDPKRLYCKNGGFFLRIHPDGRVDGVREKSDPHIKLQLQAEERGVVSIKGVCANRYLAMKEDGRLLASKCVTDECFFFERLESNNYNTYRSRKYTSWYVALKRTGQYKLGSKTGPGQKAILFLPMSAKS

[7] = mitochondrial membrane potential change in A549 cells, profiling panel, cell-based, JC-1 fluorescence, basal, 24 h, 100 nL (AID 1138); details: higher = more signal;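 note: A549 lung adenocarcinoma cells under basal conditions with no added stimulus; test concentration not given here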
Lefty1 = Lefty1 binders on small-molecule microarrays, primary screen, biochemical, small-molecule microarray, 635/667 nm fluorescence (AID 1139); details: small-molecule microarray binding, fluorescence 635/667; higher = more signal
[8] = system: wheat germ agglutinin (Triticum aestivum), Alexa647-labelled; test: wheat germ agglutinin binders on compound microarrays, profiling panel, artefact control for SMM control-protein annotation, biochemical, small-molecule microarray, 635/667 nm fluorescence (AID 1140); details: WGA-A647 binding, 635 nm fluorescence, higher = more signal;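 note: score merges 667 nm feature emission with signal to noise over triplicate slides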
[9] = molecular target: Luciferin 4-monooxygenase (Photinus pyralis) (UniProt P08659); test: firefly luciferase enzyme inhibitors, primary screen, biochemical, luminescence, purified enzyme, 2006 set (AID 1141); details: SteadyGlo luminescence, 30 min, higher = more signal, called active from +8 up or from −8 down;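 note: cell-free assay with purified firefly luciferase at 100 ng per well in PBS; test concentration not given here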
Chain of Luciferin 4-monooxygenase (Photinus pyralis) (P08659 whole entry, looked up): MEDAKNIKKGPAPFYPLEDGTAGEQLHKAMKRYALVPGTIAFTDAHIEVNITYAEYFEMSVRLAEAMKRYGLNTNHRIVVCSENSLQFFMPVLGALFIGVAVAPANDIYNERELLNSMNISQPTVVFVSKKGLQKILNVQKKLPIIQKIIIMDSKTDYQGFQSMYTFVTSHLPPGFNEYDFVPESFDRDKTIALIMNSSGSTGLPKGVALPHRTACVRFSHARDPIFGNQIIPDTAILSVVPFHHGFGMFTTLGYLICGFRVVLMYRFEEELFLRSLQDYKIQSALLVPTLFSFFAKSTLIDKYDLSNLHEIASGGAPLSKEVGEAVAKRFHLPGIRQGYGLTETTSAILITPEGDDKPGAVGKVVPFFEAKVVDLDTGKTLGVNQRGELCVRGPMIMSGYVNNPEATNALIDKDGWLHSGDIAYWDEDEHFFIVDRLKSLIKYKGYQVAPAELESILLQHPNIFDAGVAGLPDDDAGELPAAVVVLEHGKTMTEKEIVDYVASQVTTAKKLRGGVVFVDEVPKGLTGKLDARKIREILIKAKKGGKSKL

[10] = system: Wnt5a (protein binding on small-molecule microarray); test: Wnt5a binders on small-molecule microarray, primary screen, biophysical, 635/667 nm fluorescence (AID 1142); details: 635 nm fluorescence, higher = more signal;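 note: fluorescence read at 667 nm with signal to noise per printed feature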
[11] = cell viability in Huh7 cells, primary screen, cytotoxicity control for HCV replication inhibitor project, CellTiter-Glo luminescence, basal, 48 h (AID 1143); details: Huh7 HCV replicon, higher = more signal, called active from +8 up or from −8 down;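 note: Huh7 hepatoma cells carrying a hepatitis C replication reporter with no stimulus; test concentration not given here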
[12] = P. aeruginosa biofilm formation inhibitors, primary screen, PAO1 strain, BacTiter-Glo luminescence, LB-PBS (AID 1144); details: 12 h, higher = more signal
[13] = CREB reporter modulators without forskolin, primary screen, cell-based, PC12, CRE-LacZ reporter, unstimulated (AID 1145); details: no forskolin, luminescence, 4.5 h, higher = more signal, called active from +8 up or from −8 down
[14] = CREB reporter modulators under forskolin, primary screen, cell-based, PC12, CRE-LacZ reporter, forskolin-stimulated (AID 1146); details: luminescence, 4.5 h, higher = more signal, called active from +8 up or from −8 down;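 note: PC12 cells with 6xCRE LacZ reporter stimulated by forskolin 10 µM; beta-galactosidase reporter signal reflecting CREB driven transcription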
[15] = molecular target: Streptavidin (Streptomyces avidinii) (UniProt P22629); test: streptavidin binders on small-molecule microarray, primary screen, artefact control for SMM compound annotation, biophysical, 635/667 nm fluorescence (AID 1147); details: streptavidin binding, higher = more signal;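 note: signal reflects streptavidin binding to arrayed compounds as a control protein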
Chain of Streptavidin (Streptomyces avidinii) (P22629 whole entry, looked up): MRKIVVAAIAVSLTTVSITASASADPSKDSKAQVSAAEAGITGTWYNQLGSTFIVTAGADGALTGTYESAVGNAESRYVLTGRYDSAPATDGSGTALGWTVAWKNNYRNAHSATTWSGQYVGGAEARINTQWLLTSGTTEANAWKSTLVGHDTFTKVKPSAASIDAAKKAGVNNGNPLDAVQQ

[16] = small-molecule binders of probe aInhba, primary screen, biochemical, small-molecule microarray, 635/667 nm fluorescence (AID 1148); details: higher = more signal;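 note: score merges 667nm spot fluorescence with signal-to-noise for antibody binding to printed compounds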
Torsin-1A (Homo sapiens) [17] = molecular target: Torsin-1A (Homo sapiens) (UniProt O14656); test: torsin A binders from cell lysate, primary screen, small-molecule microarray, wild-type, 635/667 nm (AID 1149); details: COS7 hTOR1A-WT lysate, 635 nm fluorescence, higher = more signal
Chain of Torsin-1A (Homo sapiens) (O14656 whole entry, looked up): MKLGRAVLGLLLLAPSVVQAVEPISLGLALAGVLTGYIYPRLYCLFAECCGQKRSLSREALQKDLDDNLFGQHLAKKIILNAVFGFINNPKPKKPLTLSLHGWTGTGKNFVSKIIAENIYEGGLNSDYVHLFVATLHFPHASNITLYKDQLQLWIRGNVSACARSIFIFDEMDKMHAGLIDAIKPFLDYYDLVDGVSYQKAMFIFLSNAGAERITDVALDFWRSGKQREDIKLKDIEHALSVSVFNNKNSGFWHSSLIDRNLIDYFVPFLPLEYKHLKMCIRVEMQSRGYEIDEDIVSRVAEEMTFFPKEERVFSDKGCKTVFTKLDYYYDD

Torsin-1A (Homo sapiens) [18] = molecular target: Torsin-1A (Homo sapiens) (UniProt O14656); test: small-molecule binders of mutant TOR1A in lysate, primary screen, cell lysate, small-molecule microarray, COS7 lysate, 635/667 nm fluorescence (AID 1150); details: COS7 hTOR1A mutant lysate, 635 nm fluorescence, higher = more signal;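 note: score pools 667 nm emission and signal to noise measuring lysate protein binding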
[19] = system: Sonic hedgehog protein (Shh); test: small-molecule binders of Shh protein, primary screen, biochemical, small-molecule microarray, 635/667 nm fluorescence (AID 1151); details: small-molecule microarray binding, 635 nm fluorescence; higher = more signal;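 note: Shh protein binding to compounds spotted on small-molecule microarray slides; score combines spot fluorescence intensity with signal-to-noise across triplicate slides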

Work on `CC1CC/C=C\[C@H]2OC34C=CCN(c5ccc(Cl)cc5)C(=O)[C@H]3N(CCCCCO)C(=O)[C@]4(C)C2C(=O)O1` (stereo not given in full) yielded a composite z-score [1] of -0.463, a composite z-score [2] of -0.978 and a composite z-score [3] of -0.857. For the same molecule, the composite z-score [4] was -1.65, the composite z-score [5] was -1.58 and the composite z-score [6] was -1.04. The z-score [7] was 0.681, the composite z-score (Lefty1) was -0.778 and the composite z-score [8] was -0.141. For the same molecule, the z-score [9] was -0.535 (inactive), the composite z-score [10] was -0.793 and the z-score [11] was 0.504 (inactive). The z-score [12] was 0.454 (inactive), the z-score [13] was 0.329 (inactive) and the z-score [14] was -0.75 (inactive). For the same molecule, the composite z-score [15] was -1.18, the composite z-score [16] was -0.251 and the composite z-score (Torsin-1A (Homo sapiens) [17]) was -2.18. It also gave a composite z-score (Torsin-1A (Homo sapiens) [18]) of -1.48 and a composite z-score [19] of -0.449.
For `Cc1ccccc1C(O)C1C=CC2C(=O)N(C)C(=O)C2N1N(c1ccccc1)c1ccccc1` (stereo not given), the composite z-score [1] was 1.13, the composite z-score [2] was -0.298 and the composite z-score [3] was -0.128. The composite z-score [4] was 0.354, the composite z-score [5] was 0.799 and the composite z-score [6] was -0.0234. It also gave a z-score [7] of 0.429, a composite z-score (Lefty1) of -0.543 and a composite z-score [8] of 0.641. The z-score [9] was -0.609 (inactive), the composite z-score [10] was 0.613 and the z-score [11] was -0.0897 (inactive). The z-score [12] was -0.588 (inactive), the z-score [13] was -0.136 (inactive) and the z-score [14] was -0.0376 (inactive). The composite z-score [15] was 0.115, the composite z-score [16] was 1.15 and the composite z-score (Torsin-1A (Homo sapiens) [17]) was -0.0241. For the same molecule, the composite z-score (Torsin-1A (Homo sapiens) [18]) was 0.0289 and the composite z-score [19] was 0.188.
Work on `O=C1C2C=CC(C(O)c3ccc(F)cc3)N(n3cnnc3)C2C(=O)N1Cc1ccccc1` (stereo not given) yielded a composite z-score [1] of -0.782, a composite z-score [2] of -0.657 and a composite z-score [3] of -0.284. It also gave a composite z-score [4] of -0.48, a composite z-score [5] of -0.524 and a composite z-score [6] of -0.529. It also gave a z-score [7] of -1.3, a composite z-score (Lefty1) of -0.881 and a composite z-score [8] of -0.271. For the same molecule, the z-score [9] was 1.24 (inactive), the composite z-score [10] was -0.0707 and the z-score [11] was -3.57 (inactive). The z-score [12] was -0.488 (inactive), the z-score [13] was -0.527 (inactive) and the z-score [14] was -0.0197 (inactive). The composite z-score [15] was -0.0183, the composite z-score [16] was 0.0383 and the composite z-score (Torsin-1A (Homo sapiens) [17]) was -0.216. For the same molecule, the composite z-score (Torsin-1A (Homo sapiens) [18]) was 0.461 and the composite z-score [19] was -0.428.
For `COc1ccc([Si](C)(C)[C@@H]2[C@@H](CC(=O)N(CCO)Cc3ccccc3)O[C@]3(C(=O)N(Cc4cccc(N5CCOC5=O)c4)c4ccccc43)[C@H]2C)cc1`, the composite z-score [1] was 1.78, the composite z-score [2] was 1.13 and the composite z-score [3] was 0.139. The composite z-score [4] was 0.732, the composite z-score [5] was 0.583 and the composite z-score [6] was 0.393. The z-score [7] was -0.154, the composite z-score (Lefty1) was 0.899 and the composite z-score [8] was 0.717. The z-score [9] was 0.229 (inactive), the composite z-score [10] was -0.129 and the z-score [11] was -5.47 (inactive). The z-score [12] was -0.122 (inactive), the z-score [13] was 0.748 (inactive) and the z-score [14] was -0.62 (inactive). For the same molecule, the composite z-score [15] was -0.121, the composite z-score [16] was -0.176 and the composite z-score (Torsin-1A (Homo sapiens) [17]) was 0.787. It also gave a composite z-score (Torsin-1A (Homo sapiens) [18]) of 0.347 and a composite z-score [19] of 1.52.
